Measurements from the supplement of paper PMC8253809.
Several values for one entry are separate records, joined by “and”; a condition that tells them apart may be missing. Identical values can stand only once.

Assays:
Assay in all cases: growth inhibition (% activity, log2 RLU normalised to DMSO / staurosporine); higher = more growth inhibition
Details in all cases: 33 µM
DIPGX29 = system: DIPGX29 (H3.3 K27M diffuse intrinsic pontine glioma line)
In short: (§1)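 On Geltrex-coated 384-well plates, pHGG cell lines and H9-derived neural stem cells were grown with approved drugs pinned in at a single final concentration of about 33 μM, in triplicate, for 7 days at 37 °C, 5% CO2. Per-plate normalisation of log2-transformed CellTiter-Glo luminescence to % activity between solvent and positive control wells followed. Each growth-inhibition value is the median over the replicates.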

DIPGX37 = system: DIPGX37 (H3.3 K27M diffuse intrinsic pontine glioma line)
In short: as §1

DIPGX7 = system: DIPGX7 (H3.3 K27M diffuse intrinsic pontine glioma line)
In short: as §1

DIPGX9 = system: DIPGX9 (diffuse intrinsic pontine glioma line)
In short: as §1

HGGX39 = system: HGGX39 (paediatric high-grade glioma line)
In short: as §1

HGGX6 = system: HGGX6 (H3.3 G34R paediatric high-grade glioma line)
In short: as §1

HNSC = system: HNSC
In short: as §1

SUDIPGIV = system: SUDIPGIV (diffuse intrinsic pontine glioma line)
In short: as §1

SUDIPGVI = system: SUDIPGVI (diffuse intrinsic pontine glioma line)
In short: as §1

SUDIPGXIII = system: SUDIPGXIII (diffuse intrinsic pontine glioma line)
In short: as §1

Structure (SMILES)	growth inhibition (DIPGX29)	growth inhibition (DIPGX37)	growth inhibition (DIPGX7)	growth inhibition (DIPGX9)	growth inhibition (HGGX39)	growth inhibition (HGGX6)	growth inhibition (HNSC)	growth inhibition (SUDIPGIV)	growth inhibition (SUDIPGVI)	growth inhibition (SUDIPGXIII)
CN1CC(=O)N2[C@H](c3ccc4c(c3)OCO4)c3[nH]c4ccccc4c3C[C@@H]2C1=O	-0.154%	2.3%	0.64%	0.257%	2.46%	0.71%	-0.244%	0.899%	-1.44%	2.73%
Cc1nc(Nc2ncc(C(=O)Nc3c(C)cccc3Cl)s2)cc(N2CCN(CCO)CC2)n1	8.3%	-3.6%	2.53%	12.4%	15.6%	10.8%	20%	-0.76%	2.41%	2.8%
Nc1nc2c(ncn2COCCO)c(=O)[nH]1	-1.73%	1.12%	1.01%	0.254%	1.26%	-2.13%	5.44%	-0.972%	-0.331%	0.201%
C=C1CC[C@H](O)C/C1=C/C=C1\CCC[C@]2(C)[C@@H]([C@H](C)/C=C/[C@H](C)C(C)C)CC[C@@H]12	3.21%	5.04%	5.34%	3.65%	7.46%	4.35%	9.22%	3.53%	4.49%	0.866%
Clc1ccc(COC(Cn2ccnc2)c2ccc(Cl)cc2Cl)cc1 (stereo not given)	1.53%	4.62%	0.954%	4%	9.31%	8.25%	7.53%	11.7%	1.21%	7.66%
C[C@]12C=CC(=O)C=C1CC[C@H]1[C@@H]3C[C@@H](O)[C@](O)(C(=O)CO)[C@@]3(C)C[C@H](O)[C@@]12F	0.877%	1.05%	-1.73%	3.73%	-0.649%	-0.097%	-1.58%	-3.68%	0.457%	1.54%
Cc1cccc(Nc2ccncc2S(=O)(=O)NC(=O)NC(C)C)c1	-1.52%	1.45%	-0.371%	-0.205%	1.47%	-0.821%	-0.596%	-1.46%	1.11%	1.52%
Cn1c([N+](=O)[O-])cnc1COC(N)=O	0.121%	3.86%	2.76%	0.536%	2.55%	-0.567%	7.72%	2.41%	2.16%	0.864%
COc1cc(OC)c(C(=O)CCCN2CCCC2)c(OC)c1	-0.72%	1.82%	0.0577%	0.123%	1.04%	-0.405%	-0.558%	-0.0523%	0.936%	2.53%
COc1cc(/C=C/C(=O)CC(=O)/C=C/c2ccc(O)c(OC)c2)ccc1O	-0.948%	1.27%	1.4%	0.547%	0.698%	1.98%	-1.04%	-2.56%	0.323%	-11.1%
CCOC(=O)O[C@]1(C(=O)OCCl)CC[C@H]2[C@@H]3CCC4=CC(=O)C=C[C@]4(C)[C@H]3[C@@H](O)C[C@@]21C	1.63%	4.19%	2.28%	3.44%	2.53%	2.56%	1.32%	-2.17%	3.04%	-2.19%
CN/C(=N\CCSCc1nc[nH]c1C)NC#N	0.842%	1.91%	1.01%	0.766%	1.68%	1.98%	0.707%	-0.184%	2.38%	0.0177%
CC(=O)S[C@@H]1CC2=CC(=O)CC[C@]2(C)[C@H]2CC[C@@]3(C)[C@@H](CC[C@@]34CCC(=O)O4)[C@H]12	1.45%	4.15%	2.4%	1.65%	4.84%	2.78%	1.61%	1.73%	2.19%	0.862%
Cc1cc(C(C)(C)C)c(O)c(C)c1CC1=NCCN1	0.231%	3.01%	1.52%	2.19%	1.3%	0.112%	0.146%	1.18%	1.88%	0.459%
CNC(CC(C)C)C(=O)NC1C(=O)NC(CC(N)=O)C(=O)NC2C(=O)NC3C(=O)NC(C(=O)NC(C(=O)O)c4cc(O)cc(O)c4-c4cc3ccc4O)C(O)c3ccc(c(Cl)c3)Oc3cc2cc(c3OC2OC(CO)C(O)C(O)C2OC2CC(C)(N)C(O)C(C)O2)Oc2ccc(cc2Cl)C1O (stereo not given)	-1.35%	-1.91%	-1.76%	-1.16%	-1.53%	-2.38%	-0.899%	-0.924%	-4.84%	-0.803%
CCC[C@@H]1C[C@@H](C(=O)N[C@@H]([C@H]2O[C@H](SC)[C@H](O)[C@@H](O)[C@H]2O)[C@H](C)Cl)N(C)C1	1.54% and 0.31%	0.378% and 0.388%	2.54% and -0.297%	-0.222% and -0.00863%	1.92% and 0.31%	0.389% and -3.2%	3.24% and 18.2%	2.02% and 2.11%	2.1% and -0.349%	-1.04% and -3.03%
COc1ccccc1OCC(O)COC(N)=O (stereo not given)	-0.505%	1.65%	0.111%	0.273%	0.0917%	1%	-1.62%	-1%	0.561%	-0.184%

Structure (SMILES)	growth inhibition (DIPGX29)	growth inhibition (DIPGX37)	growth inhibition (DIPGX7)	growth inhibition (DIPGX9)	growth inhibition (HGGX39)	growth inhibition (HGGX6)	growth inhibition (HNSC)	growth inhibition (SUDIPGIV)	growth inhibition (SUDIPGVI)	growth inhibition (SUDIPGXIII)
O=C([O-])CC(O)(CC(=O)[O-])C(=O)[O-].O=C([O-])CC(O)(CC(=O)[O-])C(=O)[O-].[Bi+3].[K+].[K+].[K+].[K+].[K+]	-1.08%	-0.559%	-0.17%	0.156%	-0.856%	0.952%	-0.691%	-1.2%	-0.266%	-15.3%
Clc1ccccc1CN1CCc2sccc2C1	1.5%	3.08%	2.39%	2.4%	4.15%	0.755%	1.29%	0.722%	3.23%	1.33%
C#CCC(Cc1cnc2nc(N)nc(N)c2n1)c1ccc(C(=O)N[C@@H](CCC(=O)O)C(=O)O)cc1 (stereo not given in full)	10.7%	6.3%	25%	9.98%	22.8%	24%	56.1%	16.5%	17.6%	13%
Oc1c(Cl)cc(Cl)c2cccnc12	4.67%	3.08%	4.55%	5.64%	6.44%	-1.25%	44.3%	3.67%	4.23%	2.6%
O=C(C[S+]([O-])Cc1ccco1)NC/C=C\COc1cc(CN2CCCCC2)ccn1 (stereo not given)	-1.37%	-2.72%	0.0817%	-0.604%	-0.28%	0.0479%	-2.82%	-2.24%	-1.66%	-2.4%
CCN(CC)C(=S)SSC(=S)N(CC)CC	1.19%	3.53%	5.8%	10.8%	3.44%	3.72%	50%	-0.505%	1.15%	0.0312%
CCOC(=O)N1CCC(=C2c3ccc(Cl)cc3CCc3cccnc32)CC1	2.36%	3.66%	1.58%	1.03%	1.57%	1.37%	5.38%	3.97%	1.47%	0.514%
Nc1nc2c(ncn2COC(CO)CO)c(=O)[nH]1	-0.593%	2.32%	-1.01%	1.05%	1.32%	1.03%	-1.32%	-0.797%	-0.103%	1.94%
CCCCCCCCCC(=O)N[C@@H](Cc1c[nH]c2ccccc12)C(=O)N[C@@H](CC(N)=O)C(=O)N[C@@H](CC(=O)O)C(=O)N[C@@H]1C(=O)NCC(=O)N[C@@H](CCCN)C(=O)N[C@@H](CC(=O)O)C(=O)N[C@H](C)C(=O)N[C@@H](CC(=O)O)C(=O)NCC(=O)N[C@H](CO)C(=O)N[C@@H]([C@H](C)CC(=O)O)C(=O)N[C@@H](CC(=O)c2ccccc2N)C(=O)O[C@@H]1C	-2.71%	-1.3%	-0.801%	-2.61%	-1.25%	-2.93%	-6.45%	-2.57%	-3.09%	-1.13%
CC[C@H](C)[C@H](N)C1=N[C@H](C(=O)N[C@@H](CC(C)C)C(=O)N[C@H](CCC(=O)O)C(=O)N[C@H](C(=O)N[C@H]2CCCCNC(=O)[C@H](CC(N)=O)NC(=O)[C@@H](CC(=O)O)NC(=O)[C@H](Cc3cnc[nH]3)NC(=O)[C@@H](Cc3ccccc3)NC(=O)[C@H]([C@@H](C)CC)NC(=O)[C@@H](CCCN)NC2=O)[C@@H](C)CC)CS1	0.716%	-3.59%	2.09%	-0.221%	2.77%	-1.08%	1.3%	0.589%	-1.54%	-1.26%
NC(CO)(CO)CO	0.378%	1.73%	0.549%	1.18%	1.76%	0.412%	0.671%	1.48%	2.52%	0.677%
Nc1nc(N)nc(-c2cc(Cl)ccc2Cl)n1	-2.22%	-3.47%	-1.19%	-0.993%	-0.32%	0.13%	-4.65%	-1.63%	-0.709%	-0.715%
COc1ccc2cc1Oc1ccc(cc1)C[C@H]1c3c(cc4c(c3Oc3cc5c(cc3OC)CCN(C)[C@@H]5C2)OCO4)CCN1C	1.78%	2.93%	1.55%	1.36%	3.95%	0.797%	3.27%	-0.21%	3.68%	1.63%
O=C(O)C1=CO[C@@H](O[C@@H]2O[C@H](CO)[C@@H](O)[C@H](O)[C@H]2O)[C@@H]2C(CO)=CC[C@H]12	-3.84%	-2.61%	-0.0942%	-1.59%	-2.13%	-4.13%	9.11%	-1.22%	-7.67%	-1.52%
NC(=O)c1cccnc1	-0.689%	-1.05%	-0.0852%	0.951%	0.786%	0.835%	0.303%	-0.404%	-0.906%	0.194%
O=C1Cc2cc(CCN3CCN(c4nsc5ccccc45)CC3)c(Cl)cc2N1	1.66%	1.3%	10.1%	1.16%	3.71%	2.44%	1.23%	2.05%	-3.95%	3.01%
